# Compounds with a hit are over-represented: about 6.6% of the library has one in this group of screens.
# KB-V1 cytotox = kills drug-selected multidrug resistant KB-V1 cells; 400,000 compounds, 3.4% hits; Potency, µM (titrated, usually from 46.1 µM), most hits filed as cytotoxic; AID 1347076; KB-V1 MDR cells viability, CellTiter-Glo, 72 h; further: on the % scale 0 is the no-effect control and ±100 the full control effect; nearly all actives have a fitted effect of over 60% in size
#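 Following 72 h at 37 degrees C with compound, KB-V1 cell viability was read by CellTiter-Glo luminescence, medium being phenol-red-free DMEM plus 10% FBS; concentration-response parameters came from normalized, curve-fitted qHTS data.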
# TGFb SMAD3 inh = blocks TGF-b signaling; 410,000 compounds, 1.2% hits; HepG2 CAGA-GFP TGF-b/SMAD3 reporter, GFP fluorescence, 18 h; TGF-beta stimulated, 500 pg/mL final; AID 588855; Potency, µM (doses to about 46.1 µM), inactives show top-dose activity, negative = inhibition, hits mostly inhibitors; further: on the % scale 0 is the no-effect control and ±100 the full control effect; nearly all actives have a fitted effect of over 65% in size
#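 Per well, imaged GFP fluorescence of HEPG2 CAGA-GFP cells gives the signal; cells get compound, then TGF-beta (500 pg/mL final), 18 h at 37 degrees C; %Activity versus -TGF-beta and +DMSO controls.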
# HepG2 tox = kills HepG2 cells in TGF-b inhibitor counter-screen | HepG2 CAGA-GFP viability, ATP luminescence, 18 h | Potency, µM (top dose mostly 46.1 µM), without a hit: at the highest dose activity change, negative = cytotoxicity, most hits filed as cytotoxic | 410,000 compounds, 0.76% hits | AID 588856
#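 CellTiter-Glo luminescence gave cytotoxicity after 18 hours at 37 degrees C. The cells were HepG2 CAGA-GFP in 1% FBS DMEM, stimulated with 500 pg/mL TGF-beta after compound addition. %Activity was normalised to no-cell wells (complete cell-killing) and DMSO (no toxicity), and curves were fitted and classified.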
# HT1080 IDH1KD tx = kills HT-1080 cells with IDH1 knockdown; HT-1080 IDH1 knockdown viability, ATP luminescence, 48 h; Potency, µM (top dose mostly 46.1 µM), for inactives: at the highest dose activity, negative = toxicity, most hits filed as cytotoxic; 360,000 compounds, 2% hits; AID 686971;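 further: 0% = DMSO wells and -100% = cell-free medium wells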
#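 IDH1KD HT-1080 cells, 750/well, RPMI + 5% FBS; compound pinned after 2 h settling; 48 h, 37 °C; CellTiter-Glo luminescence; % activity normalised to DMSO and no-cell wells; curves fitted, classed by r2 and efficacy.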
# HT1080NT lethal = kills 2HG-producing HT-1080-NT fibrosarcoma cells; HT-1080-NT fibrosarcoma viability, CellTiter-Glo ATP luminescence, 48 h; Potency, µM (top dose mostly 46.1 µM), inactives show top-dose activity, negative = less viability, most hits filed as cytotoxic; 360,000 compounds, 1.6% hits; AID 686970;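 further: NT is the 2HG producing partner of a matched IDH1 knockdown line; 0% = DMSO-treated cells and -100% = media-only wells without cells; nearly all actives have a fitted effect of over 55% in size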
#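 750 cells/well, RPMI + 5% FBS; 2 h settle, compound pin-transfer, 48 h at 37 degrees C. CellTiter-Glo 10 min RT, luminescence. Normalized to DMSO and media-only wells.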
# KB-3-1 tox = KB-3-1 parental cell cytotoxicity. 400,000 compounds, 1.4% hits. AID 1347075. KB-3-1 viability, CellTiter-Glo ATP luminescence, 72 h. Potency, µM (doses to about 46.1 µM), most hits filed as cytotoxic; further: on the % scale 0 is the no-effect control and ±100 the full control effect; nearly all actives have a fitted effect of over 60% in size
#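 Parental KB-3-1 viability, qHTS format: 72 h compound exposure, 37 °C; CellTiter-Glo; media-only wells and DMSO plates as controls; concentration-effect fits on corrected data.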
# Active calls of the source: *; i = inactive; u = inconclusive; x = no result given. The call rests on the fitted dose curve; in most records, active means well fitted curve in the direction sought with a large enough effect; inconclusive means small, poorly fitted or top-dose-only effect, or another doubt; inactive means no such curve, though single readings can be large; an effect the other way counts as inactive or inconclusive. Potency means the concentration at half of the fitted maximal effect.
SMILES,KB-V1 cytotox,TGFb SMAD3 inh,HepG2 tox,HT1080 IDH1KD tx,HT1080NT lethal,KB-3-1 tox
COc1ccc(OCc2nc3ccccc3n2Cc2ccc(C(C)(C)C)cc2)cc1,i,16µM*,-26%,x,x,i
O=C(CN1N=C(c2ccc(Cl)cc2)CCC1=O)NCCc1ccccc1,x,-6%,-15%,x,x,x
CC(=O)NCCNC(=O)c1ccc(Cn2c(=O)[nH]c3ccsc3c2=O)cc1,i,0%,19%,4%,3%,i
C=C(C)Cn1c(SCC(=O)Nc2cc(C)ccc2C)nc2sc3c(c2c1=O)CCCC3,i,-17%,-56%,x,x,i
Cc1cc(C)n(CCc2nc(-c3ccc(C(C)(C)C)cc3)cs2)n1,16µM*,u,-33%,-10%,-5%,i
O=C(NC1CCCCC1)C1c2ccccc2OCC(=O)N1CCc1c[nH]c2ccccc12 (stereo not given),i,x,x,26µM*,0%,i
COc1ccc(-n2c(SCC(=O)NCC3CCCO3)nc3c(c2=O)SCC3)cc1OC (stereo not given),i,-3%,-17%,9%,9%,i
Oc1ccc(N=Cc2ccc(OCc3ccccc3)cc2)cc1,i,11µM*,-106%,u,u,i
COc1ccc(OC)c(-c2cc(C(=O)Nc3c(C)n(C)n(-c4ccccc4)c3=O)no2)c1,23µM*,-8%,0%,-1%,4%,i
CNc1nc(SC)nc2ccccc12,i,-6%,0%,1%,5%,i
CNc1ccc(/C=C(\C#N)c2ccccn2)cc1[N+](=O)[O-],i,1%,2%,12%,-7%,i
CCOC(=O)c1c(-c2ccc(OC)cc2)oc2c1C(OC(C)=O)CCC2 (stereo not given),i,x,x,7%,17%,i
CC(C)CN1CCN(C(=O)COC(=O)c2ccc(S(C)(=O)=O)c([N+](=O)[O-])c2)CC1,i,4.5µM*,4.5µM*,x,x,i
CSc1nnc(-c2sc3cc(C(F)(F)F)cnc3c2-c2ccccn2)n1C,18µM*,11%,0%,-3%,2%,u
Cc1ccc(-n2cc(CN3CCNC(=O)CC3)c(-c3ccc(F)cc3)n2)cc1,i,-11%,4%,-26%,-1%,i
Cc1cc(C)c(S(=O)(=O)Nc2ccccc2)c(C)c1,18µM*,u,10%,-7%,1%,i
COc1ccccc1/C=C/C(C)=O,i,9%,1%,11%,5%,i
O=C(CN1CCN(c2cccc(C(F)(F)F)c2)CC1)N(C1CC1)C1CCS(=O)(=O)C1 (stereo not given),i,6%,7%,1%,3%,i
CC(OCC(O)CN(C)CCOc1ccccc1)c1ccc(Cl)cc1 (stereo not given),16µM*,3%,-44%,-22%,-9%,i
COc1cccc(C(=O)N2CCCC(c3nc(-c4cccs4)no3)C2)c1 (stereo not given),4.1µM*,u,14%,-26%,-5%,i
CCOc1ccccc1NC(=O)N1c2ccccc2Sc2ccccc21,i,-17%,-32%,x,x,i
O=c1c2ccccc2nc(COc2ccccc2)n1/N=C/c1cc([N+](=O)[O-])ccc1O,7.3µM*,-24%,-26%,-28%,-25%,u
O=C(CNC(=O)C1CCCCC1)OCC(=O)c1ccc([N+](=O)[O-])cc1,i,2%,0%,x,x,i
Cc1ccc(S(=O)(=O)N2CCC(C(=O)Nc3ccc(S(=O)(=O)N4CCOCC4)cc3)CC2)cc1,16µM*,u,-32%,-15%,-1%,23µM*
C=CCN(C(C(=O)OC)C(C)C)S(=O)(=O)C=C (stereo not given),x,0%,1%,x,x,x
SMILES,KB-V1 cytotox,TGFb SMAD3 inh,HepG2 tox,HT1080 IDH1KD tx,HT1080NT lethal,KB-3-1 tox
COc1ccc(S(=O)(=O)N(C)CC(=O)NC2CC2)cc1,i,8%,18µM*,1%,3%,i
CCCCCc1ccc(OCCCC[n+]2ccc(C)cc2)c(CCCCC)c1,i,11µM*,-97%,6.5µM*,6.5µM*,5.8µM*
C=Cc1ncc(OC)c2c1[nH]c1ccccc12,i,20µM*,13µM*,u,16µM*,5.8µM*
CC(=O)CSc1nnc2[nH]c(=O)cc(N)n12,u,-1%,2%,x,x,i
CN(C)CCNc1ccc(-c2nn(C)c(=O)c3ccccc23)cc1[N+](=O)[O-],23µM*,-8%,-11%,15%,-2%,u
Cc1cccc(NC(=O)CN2C(=O)CCc3ccccc32)c1C,i,-1%,-3%,x,x,i
O=c1[nH]c(CSc2nc3ccccc3[nH]2)nc2c1cnn2-c1ccccc1,10µM*,-2%,-41%,u,23µM*,i
Cc1ccc(C)c(N2CCN(C(=O)c3ccc4nsnc4c3)CC2)c1,8.2µM*,-24%,-19%,9.2µM*,8.2µM*,12µM*
O=C(Nn1c(-c2ccc(Br)cc2)nc2ccccc2c1=O)c1ccncc1,i,-5%,-1%,14%,16%,i
C=C1C(=O)OC2CC1C(O)CC(C)=CCCC(C)=CC(O)CC2C (stereo not given),u,11µM*,-113%,7.3µM*,15µM*,u
Cc1cc(NC(=O)c2ccc(Cl)cc2)no1,i,-2%,3%,20%,5%,i
COc1cc(-c2nc(SCC(=O)Nc3ccc4c(c3)OCO4)c(-c3ccccc3)[nH]2)cc(OC)c1OC,u,-23%,-53%,x,x,u
COc1ccc(OC)c(C2CC(=O)c3c([nH]c(C(=O)OC(C)C)c3C)C2)c1 (stereo not given),0.52µM*,-21%,-5%,3.3µM*,5.8µM*,0.46µM*
CC(C)[C@H]1COCCS(=O)(=O)N1Cc1cccc([N+](=O)[O-])c1,i,-6%,-37%,x,x,i
Cc1cc(C)cc(NC(=S)Nc2ccc(Cl)c(Cl)c2)c1,u,u,-36%,u,u,i

# Screening results (PubChem)
